Assays:
[1] = system: Human papillomavirus type 1a protein E7 (residues 44-93); assay: HPV1a E7 fragment binders on microarrays, primary screen, biochemical, small-molecule microarray, residues 44-93, 635 nm fluorescence (AID 1108); conditions: small-molecule microarray binding, fluorescence 635 nm; higher = more signal;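 note: E7 fragment applied at 1 µg/mL in TBST for 1 h at 4 C; score combines spot fluorescence with its signal to noise ratio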
[2] = modulators of HCV replicon luciferase signal, primary screen, HCV replication inhibitor project, Huh7 cells, luciferase reporter (AID 1109); conditions: 48 h, higher = more signal;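 note: huh7 hepatoma cells harbouring a luciferase neomycin HCV replicon reporter; luciferase luminescence as measure of HCV replicon replication; test concentration not given here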
[3] = biological target: Left-right determination factor 2 (Homo sapiens) (UniProt O00292); assay: LEFTY2 binders on small-molecule microarrays, primary screen, biochemical, small-molecule microarray, 635 nm fluorescence scan (AID 1110); conditions: LEFTY2 binding, higher = more signal
[4] = biological target: Calmodulin-1 (Homo sapiens) (UniProt P0DP23); assay: CALM1 binders on microarrays, EGTA buffer, profiling panel, biochemical, small-molecule microarray, Cy5-labelled CALM1 (AID 1111); conditions: Cy5-CALM1 binding fluorescence, higher = more signal;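 note: labelled calmodulin applied in Tris saline Tween buffer holding calcium plus EGTA and DTT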
[5] = biological target: Calmodulin-1 (Homo sapiens) (UniProt P0DP23); assay: calcium-bound CALM1 binders on microarrays, profiling panel, artefact control for SMM control-protein annotation, biochemical, small-molecule microarray, Cy5-labelled CALM1, plus calcium (AID 1112); conditions: Cy5-CALM1 binding fluorescence, higher = more signal;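 note: score merges spot fluorescence with signal to noise from triplicate slides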
[6] = small-molecule microarray binders of probe aWnt5a, primary screen, biochemical, biotinylated probe, 635/667 nm fluorescence (AID 1113); conditions: higher = more signal;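 note: score merges 667 nm fluorescence intensity with signal-to-noise per printed feature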
[7] = small-molecule microarray binders of probe aShh, primary screen, biochemical, biotinylated probe, 635/667 nm fluorescence (AID 1114); conditions: higher = more signal;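 note: probe is biotin-labelled aShh protein from a stem cell growth factor screen; measures binding of labelled protein to compounds printed on the slide; score merges feature fluorescence at 667 nm with signal-to-noise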
[8] = small-molecule microarray binders of probe aNog, primary screen, biochemical, biotinylated probe, 635/667 nm fluorescence (AID 1115); conditions: higher = more signal;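 note: probe is biotinylated aNog protein used at 0.15 µg/mL for 1 h at 4 C; z-score combines 667 nm fluorescence of each spot with its signal to noise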
[9] = biological target: Torsin-1A-interacting protein 1 (Homo sapiens) (UniProt Q5JTV8); assay: LAP1 binders from COS7 cell lysate, primary screen, small-molecule microarray, 635/667 nm fluorescence (AID 1116); conditions: COS7-hLAP1 lysate binding, 635 nm fluorescence, higher = more signal
[10] = biological target: Alpha-bungarotoxin (Bungarus multicinctus) (UniProt P60615); assay: alpha-bungarotoxin binders on microarray, profiling panel, artefact control for SMM control protein annotation, biochemical, small-molecule microarray, Alexa647 label, 635/667 nm fluorescence (AID 1117); conditions: alpha-BTX-A647 binding fluorescence, higher = more signal
Alpha-bungarotoxin (Bungarus multicinctus), sequence (P60615 whole entry, looked up): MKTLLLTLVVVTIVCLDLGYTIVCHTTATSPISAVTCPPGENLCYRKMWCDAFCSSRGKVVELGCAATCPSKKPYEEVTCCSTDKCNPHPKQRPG

Left-right determination factor 2 (Homo sapiens), sequence (O00292 whole entry, looked up): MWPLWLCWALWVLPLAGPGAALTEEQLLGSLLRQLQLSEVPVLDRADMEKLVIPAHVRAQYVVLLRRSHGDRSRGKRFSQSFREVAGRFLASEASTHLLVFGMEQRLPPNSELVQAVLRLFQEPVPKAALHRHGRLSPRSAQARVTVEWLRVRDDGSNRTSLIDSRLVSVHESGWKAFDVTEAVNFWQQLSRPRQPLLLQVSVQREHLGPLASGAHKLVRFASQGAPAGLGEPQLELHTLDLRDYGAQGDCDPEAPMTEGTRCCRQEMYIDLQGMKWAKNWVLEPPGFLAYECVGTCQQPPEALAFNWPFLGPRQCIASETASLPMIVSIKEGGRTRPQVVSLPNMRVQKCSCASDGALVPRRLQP
Torsin-1A-interacting protein 1 (Homo sapiens), sequence (Q5JTV8 whole entry, looked up): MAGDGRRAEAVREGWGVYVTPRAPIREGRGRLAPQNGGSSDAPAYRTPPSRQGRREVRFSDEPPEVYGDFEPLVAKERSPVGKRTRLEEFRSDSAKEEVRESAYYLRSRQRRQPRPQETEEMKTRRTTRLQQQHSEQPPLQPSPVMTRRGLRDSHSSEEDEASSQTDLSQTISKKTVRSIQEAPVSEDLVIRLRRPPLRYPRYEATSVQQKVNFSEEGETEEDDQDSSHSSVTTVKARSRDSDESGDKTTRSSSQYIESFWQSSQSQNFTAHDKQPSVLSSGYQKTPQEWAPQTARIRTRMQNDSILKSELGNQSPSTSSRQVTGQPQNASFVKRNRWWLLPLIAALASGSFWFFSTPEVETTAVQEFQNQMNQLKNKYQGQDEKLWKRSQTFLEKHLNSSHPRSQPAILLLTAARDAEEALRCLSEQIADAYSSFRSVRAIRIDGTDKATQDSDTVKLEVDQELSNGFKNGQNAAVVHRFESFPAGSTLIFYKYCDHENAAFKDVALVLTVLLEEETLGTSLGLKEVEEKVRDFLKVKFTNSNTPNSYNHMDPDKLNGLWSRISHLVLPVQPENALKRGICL

## COc1ccc([Si](C)(C)[C@H]2[C@H](CC(=O)N3Cc4ccccc4C[C@H]3CO)O[C@@]3(C(=O)N(Cc4cccc(N5CCCCC5=O)c4)c4ccccc43)[C@@H]2C)cc1
[1]
  composite z-score: 0.551
[2]
  z-score: -3.77
[3]
  composite z-score: 0.983
[4]
  composite z-score: -0.226
[5]
  composite z-score: -0.48
[6]
  composite z-score: -0.043
[7]
  composite z-score: -0.0553
[8]
  composite z-score: -0.0206
[9]
  composite z-score: 0.547
[10]
  composite z-score: 0.244

## CCCN1C(=O)[C@]2(Cc3ccccc3)N=C(c3ccc(OCCCO)cc3)O[C@@H]2c2ccccc21
[1]
  composite z-score: 1.06
[2]
  z-score: -2.7
[3]
  composite z-score: 0.118
[4]
  composite z-score: 1.14
[5]
  composite z-score: -0.422
[6]
  composite z-score: 0.027
[7]
  composite z-score: -0.231
[8]
  composite z-score: -0.646
[9]
  composite z-score: 0.42
[10]
  composite z-score: 1.33

## CN(C)C(=O)[C@@]1(Cc2ccccc2N=[N+]=[N-])COC(c2ccc(OCCCO)cc2)=N1
[1]
  composite z-score: 1
[2]
  z-score: -1.69
[3]
  composite z-score: -0.475
[4]
  composite z-score: 1.32
[5]
  composite z-score: 0.202
[6]
  composite z-score: 0.212
[7]
  composite z-score: 0.661
[8]
  composite z-score: -1.05
[9]
  composite z-score: 1.04
[10]
  composite z-score: 1.55

## COCCCNC(=O)[C@@]1(Sc2ccc(C)cc2)CC(=O)N(C2Cc3ccccc3C2)[C@@H]1c1ccc(CO)cc1I
[1]
  composite z-score: -0.499
[2]
  z-score: -1.05
[3]
  composite z-score: -1.31
[4]
  composite z-score: -0.176
[5]
  composite z-score: 0.0685
[6]
  composite z-score: -0.154
[7]
  composite z-score: -0.536
[8]
  composite z-score: -0.0621
[9]
  composite z-score: -0.354
[10]
  composite z-score: -0.0078

## COCCOC(=O)N1C(=O)[C@@]2(c3ccccc31)[C@H](c1ccc(OCCO)cc1)N1[C@H](c3ccccc3)[C@H](c3ccccc3)OC(=O)[C@H]1[C@@H]2C(=O)Nc1nc2ccccc2s1
[1]
  composite z-score: 1.34
[2]
  z-score: -1.33
[3]
  composite z-score: 0.492
[4]
  composite z-score: 1.68
[5]
  composite z-score: 0.397
[6]
  composite z-score: 0.0431
[7]
  composite z-score: -0.0769
[8]
  composite z-score: 0.516
[9]
  composite z-score: 0.903
[10]
  composite z-score: 1.13

## COCC(=C=CC[C@H](O)c1cccc(OCCO)c1)C[C@H](O)c1ccccn1
[1]
  composite z-score: 0.0462
[2]
  z-score: -0.0093
[3]
  composite z-score: -0.0587
[4]
  composite z-score: -0.319
[5]
  composite z-score: -0.621
[6]
  composite z-score: 0.0151
[7]
  composite z-score: 0.0952
[8]
  composite z-score: 0.167
[9]
  composite z-score: 1.68
[10]
  composite z-score: 1.26

## COCCOC(=O)N1C(=O)[C@@]2(c3cc(C#CC4(O)CCCCCC4)ccc31)[C@H](C(N)=O)[C@H]1C(=O)O[C@H](c3ccccc3)[C@H](c3ccccc3)N1[C@@H]2c1ccccc1OCCO
[1]
  composite z-score: 1.38
[2]
  z-score: -3.3
[3]
  composite z-score: 0.339
[4]
  composite z-score: -0.0545
[5]
  composite z-score: -0.0174
[6]
  composite z-score: -0.0758
[7]
  composite z-score: -0.223
[8]
  composite z-score: -0.531
[9]
  composite z-score: 0.529
[10]
  composite z-score: 1.01

## CC(C)CCC[C@@H](C)[C@H]1CC[C@@]2(C)C3=C(CC[C@]12C)[C@@]1(C)CC[C@H](OC(=O)c2ccc(Br)cc2)C(C)(C)C1CC3 (stereo not given in full)
[1]
  composite z-score: -0.298
[2]
  z-score: 0.132
[3]
  composite z-score: 0.711
[4]
  composite z-score: 0.132
[5]
  composite z-score: -0.442
[6]
  composite z-score: -0.157
[7]
  composite z-score: -0.0977
[8]
  composite z-score: -0.18
[9]
  composite z-score: 0.162
[10]
  composite z-score: 0.204

## COCCOC(=O)N1C(=O)[C@@]2(c3cc(C#CC4=CCCCC4)ccc31)[C@H](C(=O)N1CCN(c3ncccn3)CC1)[C@H]1C(=O)O[C@H](c3ccccc3)[C@H](c3ccccc3)N1[C@@H]2c1ccc(O)cc1
[1]
  composite z-score: 0.683
[2]
  z-score: -1.46
[3]
  composite z-score: 0.557
[4]
  composite z-score: 0.951
[5]
  composite z-score: 0.727
[6]
  composite z-score: -0.0685
[7]
  composite z-score: 0.258
[8]
  composite z-score: 0.0234
[9]
  composite z-score: 1.28
[10]
  composite z-score: 1.45

## NCCCCCCNC(=O)[C@H]1C[C@H]2C(=O)N[C@@H](Cc3ccccc3)C(=O)N2[C@H]1c1ccc(O)cc1
[1]
  composite z-score: 0.74
[2]
  z-score: 0.914
[3]
  composite z-score: 0.338
[4]
  composite z-score: 1.44
[5]
  composite z-score: 1.17
[6]
  composite z-score: -0.0033
[7]
  composite z-score: -0.1
[8]
  composite z-score: -0.0496
[9]
  composite z-score: 1.21
[10]
  composite z-score: 1.55

## CC(C)C(O)C1C=CC2C(=O)N(C)C(=O)C2N1N(c1ccccc1)c1ccccc1 (stereo not given)
[1]
  composite z-score: -0.192
[2]
  z-score: 0.865
[3]
  composite z-score: 0.0172
[4]
  composite z-score: 0.107
[5]
  composite z-score: 0.368
[6]
  composite z-score: -0.0165
[7]
  composite z-score: 0.14
[8]
  composite z-score: 0.603
[9]
  composite z-score: 0.251
[10]
  composite z-score: 0.218

## CC=CC(O)C1C=CC2C(=O)N(c3ccccc3)C(=O)C2N1Nc1ccccc1 (stereo not given)
[1]
  composite z-score: 1.19
[2]
  z-score: 0.527
[3]
  composite z-score: 0.215
[4]
  composite z-score: 0.667
[5]
  composite z-score: 0.362
[6]
  composite z-score: 0.136
[7]
  composite z-score: 0.304
[8]
  composite z-score: 1.16
[9]
  composite z-score: 1.1
[10]
  composite z-score: 1.89

## CCCC=C(CCC)[C@@H](NP(=O)(c1ccccc1)c1ccccc1)c1ccc(C(F)(F)F)cc1
[1]
  composite z-score: 1.13
[2]
  z-score: -0.475
[3]
  composite z-score: 0.0293
[4]
  composite z-score: 0.0848
[5]
  composite z-score: -0.33
[6]
  composite z-score: 0.474
[7]
  composite z-score: 0.135
[8]
  composite z-score: -0.301
[9]
  composite z-score: 0.145
[10]
  composite z-score: 0.109

## CN(C)CCCNC(=O)[C@@H]1c2ccccc2C(=O)N(CC23CC4CC(CC(C4)C2)C3)[C@H]1c1ccc(CO)cc1
[1]
  composite z-score: 1.47
[2]
  z-score: -3.1
[3]
  composite z-score: 0.832
[4]
  composite z-score: 0.309
[5]
  composite z-score: -0.632
[6]
  composite z-score: 0.0215
[7]
  composite z-score: -0.542
[8]
  composite z-score: -0.403
[9]
  composite z-score: 0.858
[10]
  composite z-score: 1.65

## O=C1c2ccccc2[C@@]2(Cc3ccccc3N(C3CC3)C2=O)[C@H](c2ccc(CO)cc2)N1C1CCCCC1
[1]
  composite z-score: 0.0731
[2]
  z-score: 0.056
[3]
  composite z-score: -0.825
[4]
  composite z-score: 0.0762
[5]
  composite z-score: 0.347
[6]
  composite z-score: -0.096
[7]
  composite z-score: 0.107
[8]
  composite z-score: -0.0165
[9]
  composite z-score: -0.502
[10]
  composite z-score: 0.233

## CO[C@H]1O[C@H](CO)[C@@H](OC(=O)Nc2ccc(C(F)(F)F)cc2)[C@H](OC(=O)Nc2ccc3c(c2)OCO3)[C@H]1OC(=O)Nc1ccc2c(c1)OCO2
[1]
  composite z-score: 1.33
[2]
  z-score: -2.79
[3]
  composite z-score: 0.0746
[4]
  composite z-score: 1.84
[5]
  composite z-score: -0.367
[6]
  composite z-score: 0.0438
[7]
  composite z-score: 0.0437
[8]
  composite z-score: 0.925
[9]
  composite z-score: 2
[10]
  composite z-score: 0.648

## C=CCOC(=O)[C@@H]1[C@H]2C(=O)O[C@H](c3ccccc3)[C@H](c3ccccc3)N2[C@H](c2ccc(OCCOC(=O)[C@H]3C[C@H]4C(=O)N[C@@H](CCCCN(C)C)C(=O)N4[C@H]3c3cccc(OCCO)c3)cc2)[C@@]12C(=O)Nc1ccc(I)cc12
[1]
  composite z-score: 1.42
[2]
  z-score: -1.14
[3]
  composite z-score: 0.724
[4]
  composite z-score: 0.993
[5]
  composite z-score: -0.069
[6]
  composite z-score: -0.13
[7]
  composite z-score: 0.123
[8]
  composite z-score: -0.0863
[9]
  composite z-score: 1.03
[10]
  composite z-score: 2.07
